This is an account of results in PubChem BioAssay.

The nature of test [1]: compounds binding Alexa647 anti-His antibody – biochemical, small-molecule microarray, 635 nm fluorescence, artefact control for SMM control protein annotation, primary screen (AID 1128).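 Also: score merges feature fluorescence with signal-to-noise for each printed compound spot.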 The following applies: higher = more signal.
Test [2] concerns Human papillomavirus type 1a E7 protein (residues 1-88). The test can be described thus: HPV1a E7 small-molecule binders, primary screen, biochemical, small-molecule microarray, residues 1-88, 635 nm (AID 1129). Particulars: small-molecule microarray binding, fluorescence 635 nm; higher = more signal.
Test [3] deals with Focal adhesion kinase 1 (Homo sapiens) (UniProt Q05397). The test is described as follows: PTK2 protein binding on printed compound slides – biochemical, small-molecule microarray, 635/667 nm fluorescence, BSA, DTT, primary screen (AID 1130).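 Also: composite of spot emission at 667 nm and signal to noise over triplicate slides.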 Particulars: 635 nm fluorescence, higher = more signal.
The subject of test [4] is Fibrinogen (Alexa647-labelled). The test can be described thus: Alexa647-fibrinogen binding to printed small molecules – biochemical, small-molecule microarray, 635/667 nm fluorescence, artefact control for SMM control-protein annotation, profiling panel (AID 1131).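 Also: z-score merges 667 nm fluorescence with per-spot signal-to-noise over triplicate slides.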 The following applies: fibrinogen-A647 binding fluorescence, higher = more signal.
For test [5], the target named is Follistatin (Homo sapiens) (UniProt P19883). The test is described as follows: FST protein binding to printed compounds – biochemical, small-molecule microarray, 635/667 nm fluorescence, primary screen (AID 1132). The following applies: 635 nm fluorescence, higher = more signal.
The target in test [6] is Fibroblast growth factor 2 (Homo sapiens) (UniProt P09038). The test is described as follows: basic fibroblast growth factor binding to printed compounds – biochemical, small-molecule microarray, 635/667 nm fluorescence, primary screen (AID 1133). The following applies: FGF2, fluorescence 635/667, higher = more signal.
Test [7] is described as follows: JC-1 mitochondrial potential readout, lung cancer cells – cell-based, A549, JC-1 fluorescence, basal, 24 h, 100 nL, profiling panel (AID 1138).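 Also: A549 lung adenocarcinoma cells under basal conditions with no added stimulus; test concentration not given here.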 The following applies: higher = more signal.
In a further test the test system is Lefty1. The test can be described thus: Lefty1 protein binding to printed compounds – biochemical, small-molecule microarray, 635/667 nm fluorescence, primary screen (AID 1139). The following applies: fluorescence 635/667, higher = more signal.
In test [8] the test system is wheat germ agglutinin (Triticum aestivum), Alexa647-labelled. The test can be described thus: Alexa647-WGA lectin binding to printed small molecules – biochemical, small-molecule microarray, 635/667 nm fluorescence, artefact control for SMM control-protein annotation, profiling panel (AID 1140).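 Also: score merges 667 nm feature emission with signal to noise over triplicate slides.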 The following applies: WGA-A647 binding, 635 nm fluorescence, higher = more signal.

The target of test [9] is Luciferin 4-monooxygenase (Photinus pyralis) (UniProt P08659). The test can be described thus: inhibition of purified Photinus pyralis luciferase – biochemical, luminescence, purified enzyme, 2006 set, primary screen (AID 1141).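 Also: cell-free assay with purified firefly luciferase at 100 ng per well in PBS; test concentration not given here.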 Particulars: purified firefly luciferase, SteadyGlo luminescence, 30 min; higher = more signal, called active from +8 up or from −8 down.

Activity calls are given as the source filed them.

Sequence of Follistatin (Homo sapiens) (P19883 whole entry, looked up): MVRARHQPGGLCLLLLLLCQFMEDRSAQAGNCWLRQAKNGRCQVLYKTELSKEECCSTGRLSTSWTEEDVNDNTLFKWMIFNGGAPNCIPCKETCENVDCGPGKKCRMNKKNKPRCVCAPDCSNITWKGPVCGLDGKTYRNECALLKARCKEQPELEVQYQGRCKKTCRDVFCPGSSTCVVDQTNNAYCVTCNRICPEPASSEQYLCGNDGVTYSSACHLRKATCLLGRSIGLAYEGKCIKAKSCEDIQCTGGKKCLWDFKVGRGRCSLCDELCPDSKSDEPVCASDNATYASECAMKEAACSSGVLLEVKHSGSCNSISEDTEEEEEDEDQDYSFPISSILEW
Sequence of Focal adhesion kinase 1 (Homo sapiens) (Q05397 whole entry, looked up): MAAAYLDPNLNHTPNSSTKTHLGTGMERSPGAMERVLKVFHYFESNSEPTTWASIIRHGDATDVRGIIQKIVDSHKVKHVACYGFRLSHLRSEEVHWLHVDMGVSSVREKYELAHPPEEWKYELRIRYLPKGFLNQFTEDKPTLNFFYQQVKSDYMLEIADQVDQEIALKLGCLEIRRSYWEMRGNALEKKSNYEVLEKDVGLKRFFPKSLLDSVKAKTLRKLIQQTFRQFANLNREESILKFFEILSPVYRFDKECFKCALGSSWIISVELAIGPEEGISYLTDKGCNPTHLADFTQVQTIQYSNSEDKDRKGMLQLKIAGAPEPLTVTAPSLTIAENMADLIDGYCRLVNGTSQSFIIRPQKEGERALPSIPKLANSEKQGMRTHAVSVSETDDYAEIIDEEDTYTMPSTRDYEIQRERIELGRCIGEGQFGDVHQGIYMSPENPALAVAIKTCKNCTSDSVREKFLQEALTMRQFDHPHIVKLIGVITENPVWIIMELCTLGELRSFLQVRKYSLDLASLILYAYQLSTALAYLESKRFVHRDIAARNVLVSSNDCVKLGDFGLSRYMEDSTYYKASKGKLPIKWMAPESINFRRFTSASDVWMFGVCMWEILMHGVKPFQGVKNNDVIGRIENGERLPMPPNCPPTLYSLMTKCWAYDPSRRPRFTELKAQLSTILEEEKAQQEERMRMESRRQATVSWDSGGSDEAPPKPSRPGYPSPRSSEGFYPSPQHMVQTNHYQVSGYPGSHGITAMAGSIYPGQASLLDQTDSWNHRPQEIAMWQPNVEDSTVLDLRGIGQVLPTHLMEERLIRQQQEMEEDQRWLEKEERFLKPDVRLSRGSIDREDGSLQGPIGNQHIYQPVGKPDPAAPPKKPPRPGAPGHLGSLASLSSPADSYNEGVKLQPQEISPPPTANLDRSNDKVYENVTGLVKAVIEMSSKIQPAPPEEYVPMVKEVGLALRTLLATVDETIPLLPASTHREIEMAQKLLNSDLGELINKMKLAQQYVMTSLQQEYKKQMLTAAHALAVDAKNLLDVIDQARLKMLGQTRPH
Sequence of Luciferin 4-monooxygenase (Photinus pyralis) (P08659 whole entry, looked up): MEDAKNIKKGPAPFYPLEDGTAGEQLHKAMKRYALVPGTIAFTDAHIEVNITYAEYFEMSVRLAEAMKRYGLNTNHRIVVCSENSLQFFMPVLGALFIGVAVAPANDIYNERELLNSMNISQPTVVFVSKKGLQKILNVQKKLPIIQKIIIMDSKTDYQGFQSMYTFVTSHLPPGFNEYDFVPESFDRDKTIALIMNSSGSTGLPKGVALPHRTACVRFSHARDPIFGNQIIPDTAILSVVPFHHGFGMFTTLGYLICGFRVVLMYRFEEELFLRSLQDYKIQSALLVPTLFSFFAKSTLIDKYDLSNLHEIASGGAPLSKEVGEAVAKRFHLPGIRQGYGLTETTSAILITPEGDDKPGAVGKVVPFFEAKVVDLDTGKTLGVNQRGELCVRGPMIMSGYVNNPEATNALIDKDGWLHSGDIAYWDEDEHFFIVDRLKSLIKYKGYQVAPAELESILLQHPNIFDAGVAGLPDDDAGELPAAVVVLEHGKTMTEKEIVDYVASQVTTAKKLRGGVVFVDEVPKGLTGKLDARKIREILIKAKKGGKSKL
Sequence of Fibroblast growth factor 2 (Homo sapiens) (P09038 whole entry, looked up): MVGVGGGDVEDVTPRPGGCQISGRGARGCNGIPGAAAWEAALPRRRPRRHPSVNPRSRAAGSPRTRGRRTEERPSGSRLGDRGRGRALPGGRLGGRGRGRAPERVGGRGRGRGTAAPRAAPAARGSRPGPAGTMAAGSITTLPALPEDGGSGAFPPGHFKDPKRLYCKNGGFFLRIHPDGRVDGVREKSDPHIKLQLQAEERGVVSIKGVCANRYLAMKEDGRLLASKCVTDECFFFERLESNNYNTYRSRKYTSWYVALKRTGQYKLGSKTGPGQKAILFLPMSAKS

For `COc1ccc([Si](C)(C)[C@@H]2[C@@H](CCn3cc([C@H](O)c4ccccc4)nn3)O[C@]3(C(=O)N(Cc4ccc(N5C(=O)c6cccc7cccc5c67)cc4)c4ccccc43)[C@H]2C)cc1`, the composite z-score in test [1] was 0.448; in test [2] it was -0.412; in test [3], -0.465; in [4], -0.151; in test [5], -0.7; in test [6] it was -0.513. The composite z-score in the test with Lefty1 was -0.236; in test [8], -0.101. Besides, the z-score in test [7] was 1.57; in test [9], -0.303 (inactive).
Regarding `Cc1ccc(S[C@]2(C(=O)NCC(C)C)CC(=O)N(Cc3ccccc3Cl)[C@@H]2c2ccc(CO)cc2)cc1`, the composite z-score was 1.8 in test [1]; -1.41 in test [2]; -1.09 in test [3]; -0.804 in test [4]; -1.5 in test [5]; -1.21 in [6]. In addition, the composite z-score is -2.17 in the test with Lefty1 and 0.208 in test [8]. The z-score in test [7] was 1.37; in test [9], -0.79 (inactive).
For `COCCOC(=O)N1C(=O)[C@@]2(c3ccccc31)[C@H](C(=O)NC[C@H](O)c1ccccc1)[C@H]1C(=O)O[C@H](c3ccccc3)[C@H](c3ccccc3)N1[C@@H]2c1ccc(OCCO)cc1`, the composite z-score in test [1] was 0.791; in test [2], 1.15; in [3] it was 0.367; in test [4] it was 0.715; in test [5] it was 1.47; in [6] it was 1.77. The composite z-score in the test with Lefty1 turned out to be 1.58; in test [8], 0.387. In addition, the z-score was -0.542 in [7] and 0.888 (inactive) in [9].
Turning to `COc1ccc(C(=O)Nc2cccc(CN3C(=O)[C@@]4(O[C@@H](CCn5cc(CCO)nn5)[C@H]([Si](C)(C)c5ccc(OC)cc5)[C@H]4C)c4ccccc43)c2)cc1`, the composite z-score was 1.38 in test [1]; 1.16 in [2]; 0.582 in [3]; 0.701 in test [4]; 1.35 in test [5]; 1.51 in test [6]. Further, the values for the composite z-score (in the test with Lefty1; in test [8]) were 1.29 and 0.701, respectively. For the same compound, the z-score in [7] is -0.0548; in [9] it was -0.775 (inactive).
With `COCCCNC(=O)[C@@]1(C)c2ccccc2C(=O)N(Cc2cc(C(F)(F)F)cc(C(F)(F)F)c2)[C@H]1c1ccc(CO)cc1`, the composite z-score was -0.12 in [1]; -0.203 in [2]; 0.295 in test [3]; 0.207 in test [4]; -0.672 in test [5]; -1.5 in test [6]. Besides, the composite z-score with Lefty1 is -0.191; in test [8], 0.0593. The results for the z-score in [7] and in test [9] were 0.509 and 1.16 (inactive), respectively.
`COc1cc2c(cc1O)C(C)N(Cc1cccc(OC(F)(F)F)c1)CC2` (stereo not given): the composite z-score is 1.72 in [1]; 1.13 in [2]; -0.135 in test [3]; 0.966 in [4]; 0.659 in test [5]; -0.258 in test [6]. Further, the composite z-score was 0.108 with Lefty1 and 0.984 in test [8]. Moreover, the values for the z-score in test [7] and in [9] were -0.681 and 1.35 (inactive), respectively.
As for `C=CC(COC(C)=O)NS(=O)(=O)c1ccc(Br)cc1` (stereo not given), the composite z-score was 0.192 in test [1]; 0.971 in [2]; -0.271 in test [3]; 0.596 in [4]; 0.902 in test [5]; 0.608 in test [6]. In addition, the composite z-score in the test on Lefty1 is 0.673; in [8], 0.0285. Further, the figures for the z-score in test [7] and in test [9] were 0.499 and -0.481 (inactive), respectively.
Regarding `C=CCC(OC(C)=O)[C@@H]1[C@@H](N(Cc2cccc3ccccc23)C(=O)c2cccc3ccccc23)c2cc(OCCCO)ccc2N1C(=O)c1ccc2ccccc2n1` (stereo not given in full), the composite z-score was 0.833 in test [1]; -0.0829 in test [2]; 0.791 in test [3]; 0.868 in test [4]; 1.05 in test [5]; 0.494 in test [6]. Also, the composite z-score is 0.457 with Lefty1 and -0.243 in test [8]. Also, the z-score in [7] is -0.449; in [9], 1.01 (inactive).
With `Cc1ccc(S[C@]2(C(=O)NCc3ccccc3)CC(=O)N(Cc3ccccc3)[C@@H]2c2ccc(CO)cc2)cc1`, the composite z-score in test [1] is 3.05; in test [2], 0.0804; in test [3], 0.691; in test [4] it was -0.909; in test [5] it was -0.211; in test [6] it was -0.524. The composite z-score is -1.33 in the test on Lefty1 and -0.425 in [8]. The figures for the z-score in test [7] and in test [9] were 0.561 and -0.627 (inactive), respectively.
For the compound `O=C1C2C=CC(C(O)c3cccs3)N(Nc3ccccc3F)C2C(=O)N1c1ccccc1` (stereo not given), the composite z-score in [1] was 1.29; in [2] it was 1.09; in [3] it was 0.961; in test [4], 0.916; in [5], 0.414; in test [6] it was -0.282. Further, the results for the composite z-score (with Lefty1; in [8]) were -0.0918 and 0.127, respectively. The results for the z-score in [7] and in test [9] were -0.265 and 1.71 (inactive), respectively.
Consider `CCOC(=O)C1=CCC(C(C)(C)C)N(S(=O)(=O)c2ccc(C)cc2)C1` (stereo not given), for which the composite z-score in test [1] was 0.992; in test [2], 1.26; in test [3] it was 0.225; in test [4], 1.01; in test [5], 1.29; in [6], 1.39. Moreover, the composite z-score in the test on Lefty1 was found to be 1; in test [8], 0.722. The z-score in test [7] was 0.363; in test [9], 0.916 (inactive).
